Measured values as given in article PMC5540273 (PLoS ONE, 2017).

tested on: T1, PYK2; details: concentration: 1 μM,replicates: in singlicate; n = 1
T1 construct: gene PTK2B
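Also: KINOMEscan kinase panel screen.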

First: CC(C)c1nc(-c2cccc(NS(=O)(=O)c3ccccc3)c2)c(-c2ccnc(Nc3ccc4c(c3)CN(C)CC4)n2)s1 [GSK1649598]
Second: CN(c1ccc2c(c1)nc(NCc1ccc(F)cc1)n2C)c1ccnc(Nc2ccc(CS(C)(=O)=O)cc2)n1.Cl [GW813244]
The “%Inh” value of the first is higher: 48% for the first, 39% for the second.

Compared with `C[C@@H](Oc1cc(-n2cnc3cc(-c4cnn(C)c4)ccc32)sc1C(N)=O)c1ccccc1Cl` [GSK580432], `CN1CCN(CCCNc2nccc(-c3c(-c4ccc(F)cc4)nn4cc(C(N)=O)ccc34)n2)CC1` [GW622475] is higher in “%Inh” value: 0% for the first, 9% for the second.

`CCn1c(-c2nonc2N)nc2cncc(CNC3CCNCC3)c21.Cl` [SB-747651] and `COC(=O)c1cccc(NC(=O)NC2CCN(c3ccnc(Nc4cc(OC)c(OC)c(OC)c4)n3)C2)c1` (stereo not drawn) [GSK1379767] are the same in “%Inh” value: 0% for the first, 0% for the second.

Compared with `Cc1ccc(C(=O)Nc2ccc(Oc3ccc4nc(NC(=O)C5CC5)cn4c3)c(F)c2)c(=O)n1-c1ccccc1`, `Cn1ccc2ncnc(Oc3ccc(NC(=O)Nc4cccc(C(F)(F)F)c4)c(F)c3)c21` is lower in “%Inh” value: 19% for the first, 11% for the second.

Compared with `CC(=O)Nc1ccc(-c2cc3ncnc(SCC(=O)O)c3s2)cc1`, `Cn1ccc2ncnc(Oc3ccc(NC(=O)Nc4ccnc(C(F)(F)F)c4)c(Cl)c3)c21` is higher in “%Inh” value: 0% for the first, 9% for the second.

Compared with `FC(F)(F)c1cc(Br)cc(Nc2nccc(-c3cnn4ncccc34)n2)c1` [GW810578], `CCCC(=O)Nc1n[nH]c2ncccc12` [SB-601436] is lower in “%Inh” value: 80% for the first, 7% for the second.
